Reference: the supplement of paper PMC3334620
The full ranking holds about 33,000 sequences; the median of “E-score (-0.5 to 0.5)” is about -0.015, and the highest 2% start at about 0.3. Shown is part of a subset that was picked to be rich in the highest values.

What follows are sequences tested against T1, Abf1 (UniProt P14164) (assay: PBM E-score (8-mer binding enrichment) (E-score (-0.5 to 0.5)); higher = stronger / more preferred TF binding). Conditions: protein concentration: 200 nM; construct: GST-full length.
T1 sequence: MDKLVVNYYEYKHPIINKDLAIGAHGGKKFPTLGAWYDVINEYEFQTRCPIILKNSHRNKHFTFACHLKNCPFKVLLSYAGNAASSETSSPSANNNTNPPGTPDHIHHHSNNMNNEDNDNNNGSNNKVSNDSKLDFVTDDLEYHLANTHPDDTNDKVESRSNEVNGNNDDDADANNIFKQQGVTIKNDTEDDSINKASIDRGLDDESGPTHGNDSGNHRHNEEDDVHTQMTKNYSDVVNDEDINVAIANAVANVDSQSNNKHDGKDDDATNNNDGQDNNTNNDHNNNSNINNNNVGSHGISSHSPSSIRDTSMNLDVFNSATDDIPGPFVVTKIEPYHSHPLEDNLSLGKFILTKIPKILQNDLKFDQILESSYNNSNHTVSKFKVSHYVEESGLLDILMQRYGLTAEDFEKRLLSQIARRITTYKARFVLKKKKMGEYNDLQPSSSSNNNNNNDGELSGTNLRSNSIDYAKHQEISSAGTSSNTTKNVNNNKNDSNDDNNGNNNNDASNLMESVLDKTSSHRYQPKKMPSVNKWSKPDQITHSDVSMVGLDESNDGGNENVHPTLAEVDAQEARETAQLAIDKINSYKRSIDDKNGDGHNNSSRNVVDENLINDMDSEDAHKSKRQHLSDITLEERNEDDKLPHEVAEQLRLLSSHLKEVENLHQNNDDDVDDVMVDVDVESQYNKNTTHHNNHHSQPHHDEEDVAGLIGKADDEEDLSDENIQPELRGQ
Summary of the method: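 Full-length yeast transcription factors or their DNA-binding domains, GST-tagged and expressed with PURExpress, were applied at about 100-200 nM to universal all-10-mer Agilent arrays. These arrays had been made double-stranded by primer extension on fresh or once-stripped slides. Detection used fluorescent anti-GST, normalisation used masliner, and E-scores for ungapped eight-base words pooled with reverse complements came from the Universal PBM Analysis Suite.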

Row | Sequence | PBM E-score
1 | ACTCGTAG | 0.16
2 | AGGATTGG | -0.0614
3 | CCGTAAGC | 0.0521
4 | GGGTGATA | 0.38
5 | AAATCATC | 0.278
6 | ACCCTACT | -0.231
7 | CGATCACA | 0.161
8 | AGTATAAC | 0.194
9 | CAAGATGC | 0.148
10 | CATGTCAC | 0.383
11 | CTAGGGCA | -0.273
12 | ACGTCACA | 0.0823
13 | TAGTACCA | -0.0108
14 | ATAAGTGG | 0.126
15 | CGTTCGAA | 0.311
16 | TGTCGTAA | 0.103
17 | AGTGATAG | 0.303
18 | GACACGAA | 0.172
19 | CGTACGAA | 0.447
20 | CGTGGGAG | 0.0501
21 | CTTCGTCC | 0.0852
22 | CAAGTTGA | -0.187
23 | CTTTTAGA | -0.028
24 | GTATAATA | 0.299
25 | ATACGGCC | 0.208

Row | Sequence | PBM E-score
26 | AATCACCC | 0.195
27 | CTATAATA | -0.0104
28 | CGTGCGAG | 0.137
29 | GAGTTGTA | 0.0502
30 | ATCATCAG | 0.16
31 | GCGTGCGA | -0.0331
32 | ACGTATAT | 0.193
33 | CGTATTGA | 0.307
34 | ATCATTTC | 0.312
35 | AGATATCG | 0.11
36 | GACGTATA | 0.249
37 | CAGCGGAC | -0.105
38 | TGACAAAA | 0.304
39 | AGTGACAC | 0.382
40 | AAGCTAAC | 0.0254
41 | GCGATACA | 0.139
42 | AGACACGA | 0.083
43 | AAATCGTA | 0.267
44 | ACCGCTGC | -0.252
45 | GGGCTATA | -0.0762
46 | ATGATAAT | 0.377
47 | GCCGTGCA | 0.223
48 | CCGTGACG | 0.198
49 | GGGTGCTA | -0.118
50 | CAGTGAAA | 0.0736

Row | Sequence | PBM E-score
51 | AATACGGG | 0.202
52 | ACTATCAT | 0.184
53 | ATTGACGG | 0.211
54 | ATGCACGG | 0.258
55 | CGCGGGAC | -0.172
56 | AAAGTGCG | -0.105
57 | GCCGTTCA | 0.156
58 | AATTCGTC | 0.315
59 | GGACCGCA | -0.155
60 | GGCGTGCA | -0.0867
61 | ATACGAAT | 0.275
62 | CTAAGTGC | -0.0207
63 | AATTATCG | 0.178
64 | CCGACGAA | 0.205
65 | CTTAGTGA | 0.305
66 | AAAACGAC | 0.323
67 | CTCGGGAA | 0.0853
68 | GGGTGACA | 0.257
69 | TTTTAAAA | 0.0597
70 | CGTTATCA | 0.205
71 | CGTCGTCC | 0.307
72 | CAATATTA | 0.271
73 | CGATTGGC | -0.0866
74 | AGTCGTGA | 0.249
75 | CTACGTAC | 0.297

Row | Sequence | PBM E-score
76 | CACACGAG | 0.107
77 | GCTGAGGA | -0.131
78 | ACATATCA | 0.341
79 | ATGTGATC | 0.18
80 | ATATCGGC | 0.149
81 | ATTGACGC | -0.156
82 | GGTAGGAA | -0.0834
83 | CGTCGTTC | 0.313
84 | GTGGTCAA | 0.0649
85 | CCGTCGCA | 0.282
86 | GGAGTGAA | -0.0623
87 | CTATCACA | 0.199
88 | AACCACAT | 0.182
89 | GAATATCC | 0.0475
90 | ATCAGGAC | 0.103
91 | TCGTGTCA | 0.326
92 | CAATGACA | 0.214
93 | AAAGTGAG | 0.2
94 | ACAGACGA | 0.236
95 | ACGATAAG | 0.243
96 | ATTCGTCG | 0.31
97 | TTCGTCAA | 0.151
98 | AGACGGCC | -0.0278
99 | CTTAGTGC | -0.0935
100 | GGTCGACA | -0.106

Row | Sequence | PBM E-score
101 | TCCCACGA | 0.326
102 | ATTCGTCA | 0.164
103 | ACGAAACT | 0.336
104 | ACAACGCA | -0.00182
105 | ATCACGCC | 0.253
106 | CTTTCGTC | 0.191
107 | AACGGCAT | 0.226
108 | CACGAAAG | 0.272
109 | AAGATGAT | 0.304
110 | TGTACAAA | 0.0674
111 | AAACAACG | 0.0689
112 | ATCTATTC | 0.114
113 | ACAGATTG | -0.0933
114 | GGTTTTCA | 0.167
115 | GCTCGTAA | 0.118
116 | GGGACATA | -0.00523
117 | CAGTCGAC | 0.137
118 | AATGAAAT | 0.166
119 | TACGACGA | 0.329
120 | TAACGATA | 0.36
121 | GTTGGTCA | 0.221
122 | GGGACAAC | -0.0272
123 | AATGATAA | 0.408
124 | CACCGTAG | 0.0588
125 | GACGACGA | 0.251

Row | Sequence | PBM E-score
126 | TCAACGCA | -0.00848
127 | ACGCGGGC | -0.0155
128 | AAGACGAA | 0.223
129 | CAGTGACA | 0.3
130 | AATGGGTG | -0.0386
131 | GAGCCCCC | -0.283
132 | AGTTTATC | 0.173
133 | GGCCATCA | -0.255
134 | GTGCCTTA | 0.0147
135 | TAATATAA | 0.196
136 | ACGAAACA | 0.245
137 | AGGACAAA | 0.121
138 | ACGCGGAT | -0.024
139 | GGACCCCC | -0.249
140 | ATCATTTG | 0.276
141 | GCGTGACC | 0.108
142 | AAAATCCC | -0.0966
143 | AATTGTCC | -0.0973
144 | AGTGATGC | 0.319
145 | CCCCAACG | -0.0545
146 | ATGATGCA | 0.309
147 | CTCGTGAA | 0.224
148 | AGCACACC | -0.13
149 | TATGATGA | 0.313
150 | CACAGTGA | 0.109

Row | Sequence | PBM E-score
151 | GAAATTCC | -0.102
152 | ACGTACGT | 0.335
153 | CCACCGTA | 0.341
154 | AAGCGCCA | -0.247
155 | ATAACCCA | -0.0314
156 | CTCGCATA | -0.0654
157 | CTGACTAA | 0.0088
158 | ACGCCAGA | -0.081
159 | GAATGAGC | 0.051
160 | GAGTGAAC | -0.115
161 | CAACCGAG | -0.0944
162 | CGTACAAC | 0.276
163 | GGACGAAA | 0.0999
164 | CGCCGCGA | 0.0127
165 | CAGCTTAA | -0.00327
166 | GGTCTTTA | 0.0661
167 | TGTATAAA | 0.116
168 | ATGATGCG | 0.104
169 | ATGATAGC | 0.24
170 | ACTGAAAT | -0.0641
171 | CCTGACAG | -0.0556
172 | ATAAATAA | 0.246
173 | CGCATATC | 0.239
174 | GCCCTACC | -0.149
175 | TCATTCGA | 0.129

Row | Sequence | PBM E-score
176 | TCAGCAGA | -0.0392
177 | ATAATAGC | 0.0936
178 | AGGTCACC | 0.282
179 | CGTATTTA | 0.335
180 | AGGTTGAA | 0.0563
181 | CCCACGAG | 0.0399
182 | CGGTGACG | 0.235
183 | TAGCGATA | 0.347
184 | CCGTATGA | 0.408
185 | CGAAGGGC | -0.116
186 | CGTGCAAG | 0.169
187 | ACATCACT | 0.415
188 | ACTGTATG | -0.184
189 | ATATACCG | 0.268
190 | TTGACAAA | 0.182
191 | ATGTTACG | 0.087
192 | CGGACGAC | 0.343
193 | CCACCAGC | 0.0706
194 | CTGATCAC | 0.294
195 | ATGACAAT | 0.344
196 | ATCCCGTA | 0.215
197 | ATACACGA | 0.179
198 | ACCGTAGG | 0.0666
199 | CAACTCGC | 0.0334
200 | CTTGTTAA | -0.072

Row | Sequence | PBM E-score
201 | GCTTCGCC | -0.147
202 | AGATATCA | 0.3
203 | GATGGGCC | -0.28
204 | AGTACGGA | 0.118
205 | CCAAAAGC | -0.0875
206 | TCATACGA | 0.328
207 | CGTGATAA | 0.408
208 | ACGAAGTG | 0.301
209 | ACCTTTAC | -0.0849
210 | ACTGAAGT | -0.0998
211 | GTGATCAC | 0.386
212 | ACGGCTAC | 0.0914
213 | AACAGAGC | -0.0439
214 | GTGACAAC | 0.375
215 | ATCCACGA | 0.199
216 | GCGAGTGA | 0.137
217 | TGCCTCAA | -0.124
218 | CCGTACGG | 0.29
219 | ACGACAAT | 0.329
